The values that follow come from PubChem BioAssay AID651597 (National Center for Advancing Translational Sciences (NCATS), 2012).

Structures are written as SMILES. Several values for one entry are separate records, joined by “and”; a condition that tells them apart may be missing. Equal entries are not always repeated. The whole screen tested about 1,100 compounds, of which about 390 (35%) were called active. Not shown: some 30% with an inconclusive outcome. The call rests on the fitted dose curve; in most records, active means well fitted inhibition curve with a large enough effect; inconclusive means small, poorly fitted or top-dose-only effect; inactive means flat fitted curve, though single readings scatter. Some of the results follow. Where a call stands in place of a potency, no number is given.
Potency means the concentration at half of the fitted maximal effect.

In the test the target is Luciferin 4-monooxygenase (Photinus pyralis) (UniProt P08659). Briefly: qHTS of Nrf2 Activators: Hit Validation in Secondary FLuc Assay. Further: nearly all actives have a fitted effect of over 65% in size. As to conditions: firefly luciferase inhibition counter-screen, luminescence; series mostly up to 57.5 µM. The method, boiled down: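 Counter-screen on purified firefly luciferase with ATP and D-luciferin at Km concentrations; compounds flagged if they inhibit the enzyme, indicating possible reporter stabilization rather than ARE activation.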
In the case of `N#Cc1nc(-c2ccco2)oc1N1CCCC1`, the Potency entry was “inactive”. The value for `O=[N+]([O-])c1cccc(/C=C/c2ccccn2)c1` was 10.7 µM (active); that for `Cc1ccc2nsnc2c1NC(=S)NC(=O)c1ccco1` was “inactive”.

As to `Cc1cccc(-c2nnc(-c3cccc4ccccc34)o2)c1`, the Potency was 0.675 µM (active). The value for `Cc1cccc(C)c1NC(=S)NC(=O)c1cccc(Cl)c1` was “inactive”; that for `FC(F)(F)c1nnc2c(Sc3ccccn3)nc3ccccc3n12` was “inactive”; that for `c1ccc(N2CC3COc4ccccc4C3=N2)cc1` (stereo not drawn) was 4.26 µM (active).

In the case of `CCn1c(NC(=O)c2cccs2)nc2ccccc21`, the Potency is 12 µM (active). As to `COc1c(Cl)cc(C(=O)NCc2ccco2)cc1Cl`, the Potency result was “inactive”. The value for `N#CC(C(=O)NCc1ccco1)c1nc2ccccc2nc1N1CCOCC1` (stereo not drawn) was “inactive”. Turning to `Clc1cccc(Cc2c(-c3ccccc3)nc3c4ccccc4ccn23)c1`, the Potency is 6.01 µM (active). The figure for `O=C(Nc1nc2ccccc2[nH]1)c1ccc(Cl)c([N+](=O)[O-])c1` is 2.69 µM (active). The value for `Cc1cc(C)c2c(NC(=S)NC(=O)c3ccccc3)nn(C)c2n1` was “inactive”. Take `c1ccc2nc3c(ccc4ccccc43)cc2c1`: the Potency is 1.35 µM (active). The value for `O=C(Nc1nccs1)c1cc(-c2ccco2)nc2ccccc12` was 6.01 µM (active). On to `Cc1nn(C)c(C)c1/C=C(/C(=O)C(C)(C)C)n1cncn1`, for which the Potency result is “inactive”. The value for `Cc1cc(CNC(=O)c2cccc([N+](=O)[O-])c2)c2ccccc2n1` was “inactive”; that for `CSc1ccc(C2NN=C(c3ccccc3)S2)cc1` (stereo not drawn) was 0.0426 µM (active); that for `CSc1ccccc1NC(=O)c1cc(-c2cccs2)on1` was 3.38 µM (active). Take `O=[N+]([O-])c1cccc(C=NN=Cc2ccccc2O)c1`: the Potency is 0.601 µM (active).

With `O=C(NNC(=O)c1sccc1-n1cccc1)c1cccc(Cl)c1`, the Potency result is “inactive”. The value for `COc1cccc(C2=CC(c3cccs3)n3nnnc3N2)c1` (stereo not drawn) was “inactive”; that for `CN1CCN(C(=O)CCN2C(=O)/C(=C/c3cccc(Br)c3)SC2=S)CC1` was “inactive”. For `COc1ccccc1NC(=O)c1nc(S(=O)(=O)Cc2ccccc2)ncc1Cl`, the Potency was 2.69 µM (active). The value for `Clc1ccc(C=Cc2ccccn2)cc1` was 0.379 µM (active). The entry for `O=C(CSc1nnc(-c2cccnc2)o1)c1cc2ccccc2oc1=O` is “inactive”. The value for `O=[N+]([O-])c1ccc(/C=C/c2ccc3cccc([N+](=O)[O-])c3n2)cc1` was “inactive”; that for `Cc1ccc([N+](=O)[O-])cc1NC(=S)NC(=O)c1ccco1` was “inactive”.

On to `CCn1nc(C)c(Br)c1-c1nc(-c2cccc(C)c2)no1`, for which the Potency entry is “inactive”. As to `Cc1c(=O)n(OCc2ccccc2)c2ccccc2[n+]1[O-]`, the Potency entry is “inactive”.

`O=C1C2C3C=CC(C4CC34)C2C(=O)N1/N=C/c1ccc([N+](=O)[O-])o1` (stereo not drawn): the Potency result was “inactive”. Consider `Clc1cc(Cl)cc(Nc2ncnc(-n3cccc3)n2)c1`, for which the Potency result was “inactive”. The value for `COc1ccccc1C(=O)O/N=C(\N)c1ccc(Cl)cc1` was 3.38 µM (active); that for `c1coc(-c2cnc3ccccc3n2)c1` was 2.69 µM (active); that for `Cn1cc([N+](=O)[O-])c(C(=O)Nc2ccc(-c3nc4ccccc4o3)cc2)n1` was 8.49 µM (active). The entry for `Cn1nnnc1Sc1ncnc2scc(-c3cccc4ccccc34)c12` is “inactive”; for `CC(=O)Oc1c(-c2ccco2)oc2ccccc2c1=O` it is “inactive”; for `Cc1cc(SCC(=O)N/N=C/c2ccco2)nc2ccccc12` it is “inactive”. In the case of `CSc1nnc(-c2ccco2)c(-c2ccco2)n1`, the Potency was 4.78 µM (active). The entry for `COn1c(=O)c(-c2cccc(Br)c2)[n+]([O-])c2ccccc21` is “inactive”. The value for `N#Cc1c(-c2ccco2)cc(-c2ccccn2)nc1N` was 12 µM (active); that for `Cc1cccc2nc3c(nc12)-c1ccccc1C3=O` was “inactive”. The value for `CS(=O)(=O)c1nc(S(=O)(=O)c2ccc(Cl)cc2)c(N2CCN(CCO)CC2)s1` was “inactive”; that for `c1coc(CSc2ncnc3c2oc2ccccc23)c1` was 5.36 µM (active).

As to `Cc1cc(Cl)cc2sc(NC(=O)c3ccco3)nc12`, the Potency was 1.69 µM (active). The entry for `N/C(=N\OC(=O)c1cccc2ccccc12)c1cccnc1` is “inactive”; for `N/C(=N\OC(=O)c1cc(Cl)ccc1Cl)c1cccnc1` it is 4.78 µM (active); for `CC(=O)Nc1ccc(O)c(-c2nc3ccccc3s2)c1` it is 2.13 µM (active). As to `O=C(CCS(=O)(=O)c1ccccc1)Nc1nc(-c2ccccn2)cs1`, the Potency entry is “inactive”.

With `COc1ccccc1Cc1c(-c2ccco2)nc2ccc(Cl)cn12`, the Potency was 2.39 µM (active). The entry for `Cc1ncc(N=Nc2ccccc2)c(-c2ccccc2)n1` is “inactive”; for `CSc1ccc(-c2cc(=O)c3ccccc3o2)cc1` it is 1.2 µM (active). The figure for `Cc1cc(O)cc2c1C(=O)/C(=C/c1ccco1)O2` is 2.39 µM (active); for `O=C(Nc1cc(Br)ccc1O)c1cnn2c(C(F)F)cc(C3CC3)nc12` it is “inactive”; for `Cc1cc(C)c(C#N)c(SCC(=O)c2ccccc2)n1` it is “inactive”. Regarding `Brc1ccc(-c2nnc(-c3cccnc3)c3conc23)cc1`, the Potency result was “inactive”.

For the compound `CCOc1ncccc1C(=O)NNC(=O)c1ccc(NS(=O)(=O)c2cccs2)cc1`, the Potency result is “inactive”. With `COc1ccc(OC)c(/C=C2\SC(=S)N(Cc3cccnc3)C2=O)c1`, the Potency entry is “inactive”.

Take `COC(=O)CSc1nc2ccccn2c(=O)c1C=O`: the Potency result was “inactive”. `COc1cc2c(cc1Cl)/C(=C\CCN(C)C)c1ccccc1S2`: the Potency entry is “inactive”. The value for `O=C(NCCc1c[nH]c2ccccc12)c1ccc([N+](=O)[O-])o1` was “inactive”; that for `O=C(N/N=C/c1ccc(Br)s1)c1cccs1` was 6.75 µM (active). The entry for `Cc1nc(NCc2ccco2)nc2c1C(=O)CC(C)C2` (stereo not drawn) is “inactive”; for `COc1ccc(Cl)cc1C(=O)NC(=S)Nc1nc(C)cc(C)n1` it is “inactive”; for `C/C(=N\NC(=S)Nc1cccc(C)c1)c1ccco1` it is 7.57 µM (active). Turning to `O=[N+]([O-])c1ccccc1N/N=C/c1c[nH]c2ccccc12`, the Potency is 0.601 µM (active).

As for `CNc1ccc(-c2nc(-c3ccco3)no2)cc1[N+](=O)[O-]`, the Potency is 0.0849 µM (active). The entry for `COc1ccc(C(C)=O)cc1OCc1ccccc1` is “inactive”; for `COc1cccc(-c2nc(-c3ccccc3)no2)c1` it is 0.151 µM (active). As to `CC(=O)Cn1nnc2sc(-c3ccccc3)cc2c1=O`, the Potency was 6.01 µM (active) and 5.36 µM (active). In the case of `CC(=O)c1nn(-c2ccccc2)cc1C(=O)c1cccc(Br)c1`, the Potency result is “inactive”. With `Cc1ccc(-c2nc(C=Nc3ccc(O)cc3)c(O)o2)cc1`, the Potency is 2.69 µM (active).

As to `O=C(NC1CCCCC1)N(c1ccccc1)c1nnc(-c2cccc([N+](=O)[O-])c2)s1`, the Potency was 16.9 µM (active). The entry for `COc1nc2ccc(C)cc2cc1-c1noc(-c2ccccc2)n1` is “inactive”; for `c1cncc(-c2noc(-c3cccc4ccccc34)n2)c1` it is 2.39 µM (active). For the compound `N#CC1=C(N)Oc2c(ccc3ccccc23)C1c1ccsc1` (stereo not drawn), the Potency is 16.9 µM (active). Turning to `O=C1/C(=C\c2ccc(Cl)cc2)CCC1CNc1ccc(Cl)cc1` (stereo not drawn), the Potency is 19 µM (active). The figure for `O=c1oc(CCO)cc2ccc(C#Cc3ccsc3)cc12` is 2.69 µM (active); for `CSc1nc(Oc2ccc3ccccc3c2)c2sccc2n1` it is “inactive”. The value for `CN(C)CCNC(=O)c1cccc2ccc(-c3ccc(-c4ccccc4)cc3)nc12` was “inactive”; that for `COCCNc1ccc(-c2nc(-c3ccco3)no2)cc1[N+](=O)[O-]` was 0.478 µM (active); that for `O=C(CN1CCN(Cc2ccccc2Cl)CC1)N/N=C/C=C/c1ccco1` was “inactive”. The value for `CN1CCN(CCCNC(=O)c2cc3c(=O)n(C)c4ccccc4c3s2)CC1` was “inactive”.

On to `O=[N+]([O-])c1ccccc1S(=O)c1ccccc1[N+](=O)[O-]`, for which the Potency entry is “inactive”. The value for `CC(=NNc1ccc2ccccc2n1)c1ccccc1O` was 0.0169 µM (active).

Consider `O=C(O)c1ccc(/C=C2\COc3ccccc3C2=O)cc1`, for which the Potency was 9.53 µM (active).

As to `Oc1[nH]c2ccccc2c1N=NC(=S)N1CCOCC1`, the Potency was 9.53 µM (active). The figure for `Cc1ccc(C)c(NC(=S)c2nc3ccccc3s2)c1` is 10.7 µM (active); for `CC(C)Cc1cc(-c2ccco2)c(C#N)c(N)n1` it is “inactive”; for `O=C(CSc1nnc2c(n1)[nH]c1ccccc12)NCc1ccco1` it is 19 µM (active). The value for `COn1c(-c2ccccc2)nc2c1CCc1c-2no[n+]1[O-]` was “inactive”; that for `O=S(=O)(c1ccc(F)cc1)c1snnc1-c1ccccc1` was “inactive”. As to `Cc1sc(NC(=O)c2ccco2)c(CN2CCCCC2)c1C`, the Potency result was “inactive”. The entry for `CNC(=O)C1CCN(S(=O)(=O)c2c(C)noc2/C=C/c2ccccc2F)CC1` is “inactive”; for `Cc1ccc(Nc2nc(C(N)=O)c(NC(=O)c3ccccc3Br)s2)cc1` it is 13.5 µM (active). In the case of `CCCCC1C(=O)N(c2ccccc2)N(c2ccc(O)cc2)C1=O` (stereo not drawn), the Potency is 10.7 µM (active). The value for `[O-][n+]1onc2c3cc(-c4ccccc4)nnc3ccc21` was “inactive”. In the case of `Cc1nn2c(-c3ccco3)nnc2c2ccccc12`, the Potency is 16.9 µM (active). With `Cc1nc([N+](=O)[O-])c(Br)n1Cc1ccccc1`, the Potency entry was “inactive”.

As for `O=C(NC(=S)Nc1ccc(Cl)cn1)c1cccs1`, the Potency is 0.151 µM (active). The entry for `O=[N+]([O-])c1ccc(/C=[N+](\[O-])[C@@H]2CCCC[C@@H]2/[N+]([O-])=C/c2ccc([N+](=O)[O-])o2)o1` is “inactive”; for `CSc1nc(Oc2ccc(Cl)cc2)c2sccc2n1` it is “inactive”; for `O=C1/C(=C/c2ccccc2)CCc2ccc(Cl)nc21` it is 10.7 µM (active). The value for `Clc1ccc(/C=C/c2ncc3ccccn23)cc1` was 1.51 µM (active); that for `Cn1c(/C=C/c2cccc(Br)c2)nc2ccccc2c1=O` was 10.7 µM (active).

Take `O=[N+]([O-])c1ccc(/C=N/N=C/c2ccc([N+](=O)[O-])o2)o1`: the Potency result was “inactive”. In the case of `COC(=O)c1sccc1NC(=O)c1cccc(F)c1`, the Potency result was “inactive”.

For the compound `O=C1C(Cl)=C(N2CCN(c3ccccc3[N+](=O)[O-])CC2)C(=O)c2ccccc21`, the Potency was 1.2 µM (active).
